# Measurements from the supplement of paper PMC10338343.
# ± gives the standard deviation.
# Test system: MILI (PIWIL2) piRISC loaded with L1MC piRNA (26 nt)
# Experiment: pre-steady-state target cleavage rate (min^-1); guide: L1MC piRNA 5'p-UAACUAAAUACUAUGCAAGCUGUAGG; MIWI and MILI are mouse PIWI proteins and EfPiwi is from a freshwater sponge; tags in brackets are library labels; higher = faster piRNA-guided slicing of the target
# Method in brief: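 In this Cleave-'n-Seq assay, uncleaved targets were sequenced and normalised to depth and to weakly complementary targets. They came from a transcribed, DNA-blocked target RNA library […] mixed with 1 nM active affinity-purified piRISC carrying one synthetic guide, with or without 500 nM GTSF1 partner protein, in HEPES–potassium acetate buffer at 33 °C for 0–8 or 0–960 min. After three trials were pooled and k3 was capped at 0.0001 min^-1, the pre-steady-state cleavage rate was obtained from a burst-and-steady-state fit.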
# [1] = auxiliary factor: 500 nM mouse GTSF1
# [2] = auxiliary factor: none (no GTSF1)
# 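Also: 1 nM active piRISC with 0.1 nM target library at 33 °C single turnover.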
Sequence,pre-steady-state target cleavage rate [1],pre-steady-state target cleavage rate [2]
UCCUGGAUGUCCUUGCAAAGUAAUUAGUUA,0.018 ± 0.0064,0.00522 ± 0.0014
UCCUGGAUCAGCUUGCAUAGUAUUUACGUUA,0.243 ± 0.027,0.00431 ± 0.0028
UCCUGGAUGUCGAACGAUAGUAUUUAGAUA,–,< 0.0001
UCCUGGAACACCUUGCAUAGUAUUUAGUAA,0.17 ± 0.022,–
UCCUGCUACAGCUUGCUAUGUAUUUAGUUA,0.0638 ± 0.017,0.00522 ± 0.0021
UCCUGGAUGUCCUUGCAUAGUUUUAAGUUA,0.0115 ± 0.0059,0.00312 ± 0.0026
UCCUGGAUGAGGUUGCAUAGUAUUAAGUUA,0.0422 ± 0.018,0.00493 ± 0.0031
UCCUGGAUGAGCUUGCAUAGUAUUAGUUA,0.0846 ± 0.015,–
UCCUGGAUGAGGUUGCAUAGAAUUUAGUUA,0.00935 ± 0.0046,–
UCCUGGAUGUCGUUGCAUAGUAUUUAGUGUA,0.17 ± 0.027,0.00477 ± 0.0035
UCCUGGAUCAGCUUGCAUAGUAUUAUGUAA,0.00562 ± 0.0035,–
UCCUGGAACAGCUUGCUAAGUAUUUACAAA,0.0164 ± 0.0066,–
UCCUGGAUGUGCUUGCAUAGUAUUUACGUUA,0.129 ± 0.026,–
UCCUCCUACAGCUACCAUAGUAUUUACAAA,0.0179 ± 0.008,–
UCCUGCUACAGCUUCCAUAGUAUUUUGUUA,0.00554 ± 0.0042,–
UCCUGGAUGUCGUUGCAGAGUAUUUAGUUA,0.0117 ± 0.0043,0.0038 ± 0.0022
UCCUGCUAUAGCUUGCAUAGUAUUUAGUUA,0.221 ± 0.017,0.00678 ± 0.0018
UCCUCCUACAGCUUGCAUAGUAAUUAGAAA,0.127 ± 0.032,–
UCCUGGAUGUGCUUCGUUAGUAUUUAGUUA,0.00476 ± 0.0034,–
UCCUGGUACAGCUUGCAUAGCAUUUAGUUA,0.117 ± 0.03,0.00488 ± 0.0026

Sequence,pre-steady-state target cleavage rate [1],pre-steady-state target cleavage rate [2]
UCCUGGAUCAGGAAGCAUAGUAUUUAGUUA,0.0634 ± 0.0094,0.00311 ± 0.0023
UCCUGGAUGUCCUUGCUUAGUAUAUAGUUA,0.0347 ± 0.0085,0.0039 ± 0.0023
UCCUGGAUGUCGUUGCAUAGUAUUAUAGUUA,0.173 ± 0.03,0.00429 ± 0.0034
UCCUGCUACUGCUUGCAUAGUAUUUAGUUA,0.234 ± 0.025,0.00705 ± 0.0018
UCCUGGAUGUCGAUGCAUAGUAUGUAGUUA,0.0337 ± 0.0087,–
UCCUCCUACAGCUUGCAUAGUAUUUACGUUA,0.265 ± 0.029,0.00757 ± 0.0026
UCCUGCUACAGCAAGCAUAGUAUUUACAAA,0.191 ± 0.055,–
UCCUGGAUCAGCUUGCAUUGUAUUUUGUUA,0.1 ± 0.019,0.00344 ± 0.0026
UCCUGGAUGUCCUUCAUAGUAUUUAGUUA,0.0147 ± 0.004,0.00296 ± 0.0021
UCCUGGAAGAGCUUGCAUAGUAUUUACUUA,0.0737 ± 0.02,–
UCCUGGAUCAGCUACCAUAGUAUUUACAAA,–,< 0.0001
UCCUGGAUGUGGUUGCAAAGUAUUUAGUUA,0.0262 ± 0.0077,0.00983 ± 0.0026
UCCUGGAUGUGCUUGCUUAGUAUUUACUUA,0.0644 ± 0.015,–
UCCUGGAUGUCGAACCAAAGUAUUUUGUUA,< 0.0001,< 0.0001
UCCUGGAACAGCUUGCAUUGUAUUUACUUA,0.163 ± 0.028,–
UCCUGGAUGUCCUUGCAUAGUAUUUACGUUA,0.11 ± 0.023,0.00693 ± 0.003
UCCUGGUACAGGUUGCAUAGUAAUUAGUUA,0.325 ± 0.041,0.00664 ± 0.0029
UCCUGGAUGAGCUUGCAAAGUAUUUUGUUA,0.0703 ± 0.019,0.00392 ± 0.0026
UCCUGGAUGUGGUUGCAUAGUAUUAAGUUA,0.171 ± 0.048,0.00678 ± 0.0029
UCCUGGAUGAGGUUGCAUUGUAUUUAGUUA,0.0484 ± 0.01,0.00431 ± 0.0027

Sequence,pre-steady-state target cleavage rate [1],pre-steady-state target cleavage rate [2]
UCCUGGAUGUCCUUGCAUACUUUUUAGUUA,0.00626 ± 0.004,0.0024 ± 0.0022
UCCUGGAUGUCGUUGCAUAGUACUUUAGUUA,0.0156 ± 0.0059,0.00645 ± 0.0028
UCCUGGAAGAGGUUGCAUAGUAUUUAGUUA,0.233 ± 0.012,0.0116 ± 0.0031
UCCUGGAUGAGCUUGGUUAGUAUUUAGUAA,0.175 ± 0.027,0.0063 ± 0.0023
UCCUGGAUGUCCUAGCAUAGUAUUAAGUUA,0.0366 ± 0.0077,0.00287 ± 0.0022
UCCUGGAUGUCCUUGCAUCGUAUUUAGUUA,0.0423 ± 0.015,0.00482 ± 0.0021
UCCUGGUACAGCUUGGUUAGUAUUUAGUAA,0.159 ± 0.038,0.01 ± 0.0031
UCCUGCUACAGGUUGCAUUGUAUUUAGUUA,0.141 ± 0.019,0.0103 ± 0.0026
UCCUGGAUGUCGAUGCAUAGUAUUUAGUUUA,0.0871 ± 0.014,0.0069 ± 0.0031
UCCUGCUACAGCUACGAUAGUAUUUAGUUA,0.243 ± 0.02,0.00263 ± 0.0024
UCCUGGAUGUCCUUGGAUAGUAUUUUGUUA,0.139 ± 0.031,0.00318 ± 0.0024
UCCUGGUACAGGUUGCAUAGUAUUUACAAA,0.0239 ± 0.011,0.00315 ± 0.003
UCCUGGUACAGCUUGGAAAGUAUUUAGUUA,0.111 ± 0.014,0.00903 ± 0.0035
UCCUGGAUGUCCUUGCAUAGUAUUCUAGUUA,0.1 ± 0.022,0.00384 ± 0.0034
UCCUGGAUGUGCUUGCAAAGUAAUUAGUUA,0.0171 ± 0.0056,0.00395 ± 0.0028
UCCUGCUACACGCUUGCAUAGUAUUUAGUUA,0.218 ± 0.032,0.00682 ± 0.0029
UCCUGGAUGUCGAUGCAUGGUAUUUAGUUA,0.0229 ± 0.0078,0.00372 ± 0.0028
UCCUGGAUGUCGUUGCUUAGUAUAUAGUUA,0.0611 ± 0.014,0.0122 ± 0.0029
